Reference: PubChem BioAssay (NCATS)
Inconclusive results are not listed. The source made the active and inactive calls. Calls follow the shape of the dose curve; as a rule, active = well fitted cell-killing curve with a large enough effect; inconclusive = small, poorly fitted or top-dose-only effect, or effect the other way; inactive = flat fitted curve, though single readings scatter.

Key:
Assay in all cases: Primary qHTS to identify gynecologic anti-cancer compounds using libraries of approved drugs and bioactive compounds (AID 1345084); also: nearly all actives have a fitted effect of over 55% in size
C33A = conditions: Gynecologic cancer cell panel viability, ATPlite luminescence, 48 h; series mostly up to 57.5 µM
How it was run: (§1)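 Cytotoxicity screen measuring ATP content by luciferase luminescence. Each compound is applied at five concentrations for 48 h at 37 C with 5% CO2.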

CAOV3 = conditions: Gynecologic cancer cell panel viability, ATPlite luminescence, 48 h; series mostly up to 57.5 µM
How it was run: as §1

CASKI = conditions: Gynecologic cancer cell panel viability, ATPlite luminescence, 48 h; series mostly up to 57.5 µM
How it was run: as §1

Es-2 = conditions: Gynecologic cancer cell panel viability, ATPlite luminescence, 48 h; series mostly up to 57.5 µM
How it was run: as §1

HeLa = conditions: Gynecologic cancer cell panel viability, ATPlite luminescence, 48 h; series mostly up to 57.5 µM
How it was run: as §1

Hek293T = conditions: Gynecologic cancer cell panel viability, ATPlite luminescence, 48 h, control line for the selectivity index; series mostly up to 57.5 µM
How it was run: as §1

JEG-3 = conditions: Gynecologic cancer cell panel viability, ATPlite luminescence, 48 h; series mostly up to 57.5 µM
How it was run: as §1

OV90 = conditions: Gynecologic cancer cell panel viability, ATPlite luminescence, 48 h; series mostly up to 57.5 µM
How it was run: as §1

PA-1 = conditions: Gynecologic cancer cell panel viability, ATPlite luminescence, 48 h; series mostly up to 57.5 µM
How it was run: as §1
% is scaled to controls: 0 for no effect and ±100 for the full control effect.

O=C(NCCN1CCN(c2cccc3c2OCCO3)CC1)c1ccc(F)cc1
inactive: Potency (C33A) | Potency (CAOV3) | Potency (CASKI) | Potency (Es-2) | Potency (HeLa) | Potency (Hek293T) | Potency (JEG-3) | Potency (OV90) | Potency (PA-1)

C=C1C(=O)OC2C3=C(C)C(=O)CC3C(C)CC(O)C12 (stereo not given)
inactive: Potency (C33A) | Potency (CAOV3) | Potency (CASKI) | Potency (Es-2) | Potency (HeLa) | Potency (Hek293T) | Potency (JEG-3) | Potency (OV90) | Potency (PA-1)

N#Cc1ccc(COC[C@H]2O[C@@H](n3c(NCc4ccc(Cl)c(Cl)c4)nc4c(N)ncnc43)[C@H](O)[C@@H]2O)cc1
inactive: Potency (C33A) | Potency (CAOV3) | Potency (CASKI) | Potency (Es-2) | Potency (HeLa) | Potency (Hek293T) | Potency (JEG-3) | Potency (OV90) | Potency (PA-1)

COc1ccc(C2(CNC(=O)c3ccc(NC(=O)c4ccco4)cc3)CCOCC2)cc1
inactive: Potency (C33A) | Potency (CAOV3) | Potency (CASKI) | Potency (Es-2) | Potency (HeLa) | Potency (Hek293T) | Potency (JEG-3) | Potency (OV90) | Potency (PA-1)

O=C(O)c1cc(N(Cc2ccc(C3CCCCC3)cc2)C(=O)c2ccc(Oc3ccccc3)cc2)ccc1O
inactive: Potency (C33A) | Potency (CAOV3) | Potency (CASKI) | Potency (Es-2) | Potency (HeLa) | Potency (Hek293T) | Potency (JEG-3) | Potency (OV90) | Potency (PA-1)

C[C@@H]1C[C@H](C)CN(CCC(=O)Nc2ccc(Br)cc2)C1
inactive: Potency (C33A) | Potency (CAOV3) | Potency (CASKI) | Potency (Es-2) | Potency (HeLa) | Potency (Hek293T) | Potency (JEG-3) | Potency (OV90) | Potency (PA-1)

C/C=C/C1=CC2=C(CO1)C(=O)C(C)(OC(=O)c1c(C)cc(O)cc1OC)C(O)C2 (stereo not given)
inactive: Potency (C33A) | Potency (CAOV3) | Potency (CASKI) | Potency (Es-2) | Potency (HeLa) | Potency (Hek293T) | Potency (JEG-3) | Potency (OV90) | Potency (PA-1)

CC(=O)O[C@@H]1C[C@@]23C[C@@]24CC[C@H](O[C@@H]2OC[C@H](O)[C@H](O)[C@H]2O)C(C)(C)[C@@H]4CC[C@H]3[C@]2(C)[C@@H](O)C34O[C@H](C[C@@H](C)[C@@H]3[C@@]12C)[C@@H](C(C)(C)O)O4
inactive: Potency (C33A) | Potency (CAOV3) | Potency (CASKI) | Potency (Es-2) | Potency (HeLa) | Potency (Hek293T) | Potency (JEG-3) | Potency (OV90) | Potency (PA-1)

COC1CCN(c2cccc(-c3cc(NC(C)=O)nc(-n4nc(C)cc4C)n3)n2)CC1
inactive: Potency (C33A) | Potency (CAOV3) | Potency (CASKI) | Potency (Es-2) | Potency (HeLa) | Potency (Hek293T) | Potency (JEG-3) | Potency (OV90) | Potency (PA-1)

CCOC(=O)CCNc1cc(N2CCc3ccccc3CC2)nc(-c2cccnc2)n1
inactive: Potency (C33A) | Potency (CAOV3) | Potency (CASKI) | Potency (Es-2) | Potency (HeLa) | Potency (Hek293T) | Potency (JEG-3) | Potency (OV90) | Potency (PA-1)

O=C(Nc1ccc(Cl)cc1)C1CCCN(C(=O)c2cccc(-c3ccco3)c2)C1 (stereo not given)
inactive: Potency (C33A) | Potency (CAOV3) | Potency (CASKI) | Potency (Es-2) | Potency (HeLa) | Potency (Hek293T) | Potency (JEG-3) | Potency (OV90) | Potency (PA-1)

COc1cc(C(=O)O)ccc1NC(=O)C1NC(CC(C)(C)C)C(C#N)(c2ccc(Cl)cc2F)C1c1cccc(Cl)c1F (stereo not given)
inactive: Potency (C33A) | Potency (CAOV3) | Potency (CASKI) | Potency (Es-2) | Potency (HeLa) | Potency (Hek293T) | Potency (JEG-3) | Potency (OV90) | Potency (PA-1)

Cc1ccc(C)c(NS(=O)(=O)c2cc(C(=O)Nc3ccccc3-c3ccccc3)ccc2C)c1
inactive: Potency (C33A) | Potency (CAOV3) | Potency (CASKI) | Potency (Es-2) | Potency (HeLa) | Potency (Hek293T) | Potency (JEG-3) | Potency (OV90) | Potency (PA-1)

NS(=O)(=O)Nc1ncnc(OCCOc2ncc(Br)cn2)c1-c1ccc(Br)cc1
inactive: Potency (C33A) | Potency (CAOV3) | Potency (CASKI) | Potency (Es-2) | Potency (HeLa) | Potency (Hek293T) | Potency (JEG-3) | Potency (OV90) | Potency (PA-1)

Cc1cn2cc(C(=O)N(C)CCO)cc(NC3CCOc4cccc(C)c43)c2n1 (stereo not given)
inactive: Potency (C33A) | Potency (CAOV3) | Potency (CASKI) | Potency (Es-2) | Potency (HeLa) | Potency (Hek293T) | Potency (JEG-3) | Potency (OV90) | Potency (PA-1)

COc1cc(C2OC(c3ccc(OC)c(OC)c3)C(C)C2C)ccc1O (stereo not given)
inactive: Potency (C33A) | Potency (CAOV3) | Potency (CASKI) | Potency (Es-2) | Potency (HeLa) | Potency (Hek293T) | Potency (JEG-3) | Potency (OV90) | Potency (PA-1)

CC(C)=CCC[C@](C)(O[C@@H]1O[C@H](CO[C@@H]2OC[C@@H](O)[C@H](O)[C@H]2O)[C@@H](O)[C@H](O)[C@H]1O)[C@H]1CC[C@]2(C)[C@@H]1[C@H](O)C[C@@H]1[C@@]3(C)CC[C@H](O[C@@H]4O[C@H](CO)[C@@H](O)[C@H](O)[C@H]4O)C(C)(C)[C@@H]3CC[C@]12C
inactive: Potency (C33A) | Potency (CAOV3) | Potency (CASKI) | Potency (Es-2) | Potency (HeLa) | Potency (Hek293T) | Potency (JEG-3) | Potency (OV90) | Potency (PA-1)

CCOC(=O)C1(CCOc2ccccc2)CCN(Cc2ccc(O)c(Cl)c2)CC1
inactive: Potency (C33A) | Potency (CAOV3) | Potency (CASKI) | Potency (Es-2) | Potency (HeLa) | Potency (Hek293T) | Potency (JEG-3) | Potency (OV90) | Potency (PA-1)

CC1(C)CC[C@]2(C(=O)O)[C@H](O)C[C@]3(C)C(=CCC4[C@@]5(C)CC[C@H](O[C@@H]6O[C@H](CO[C@@H]7OC[C@H](O)[C@H](O)[C@H]7O[C@@H]7OC[C@H](O)[C@H](O)[C@H]7O)[C@@H](O)[C@H](O)[C@H]6O)C(C)(C)C5CC[C@]43C)[C@@H]2C1 (stereo not given in full)
inactive: activity change, negative = cytotoxicity (C33A) 3.19% [at 11.6 µM] | activity change, negative = cytotoxicity (CAOV3) 6.12% [at 11.6 µM] | activity change, negative = cytotoxicity (CASKI) -7.68% [at 11.6 µM] | activity change, negative = cytotoxicity (Es-2) -0.336% [at 11.6 µM] | activity change, negative = cytotoxicity (HeLa) -1.57% [at 11.6 µM] | activity change, negative = cytotoxicity (Hek293T) -1.34% [at 11.6 µM] | activity change, negative = cytotoxicity (JEG-3) 14% [at 11.6 µM] | activity change, negative = cytotoxicity (OV90) 2.79% [at 11.6 µM] | activity change, negative = cytotoxicity (PA-1) 4.95% [at 11.6 µM]

COC1CCN(C(=O)c2cc(Cc3n[nH]c(=O)c4ccccc34)ccc2F)CC1
inactive: Potency (C33A) | Potency (CAOV3) | Potency (CASKI) | Potency (Es-2) | Potency (HeLa) | Potency (Hek293T) | Potency (JEG-3) | Potency (OV90) | Potency (PA-1)
